Bioassay records: PubChem BioAssay, National Center for Advancing Translational Sciences (NCATS)
Most compounds without a hit are left out; they make up all but 19% or so of the library.
TDP1 block = TDP1 (human) enzyme inhibition; Q9NUW8; Potency, µM (highest dose often 130 µM), for inactives: top-dose activity change, negative = inhibition, most hits filed as inhibitors; recombinant TDP1, AlphaScreen DNA substrate cleavage; 350,000 tested, 0.28% active; AID 485290; further: potency means the concentration at half of the fitted maximal effect; on the % scale 0 is the no-effect control and ±100 the full control effect; nearly all actives have a fitted effect of over 40% in size
Target sequence (Q9NUW8 whole entry, looked up): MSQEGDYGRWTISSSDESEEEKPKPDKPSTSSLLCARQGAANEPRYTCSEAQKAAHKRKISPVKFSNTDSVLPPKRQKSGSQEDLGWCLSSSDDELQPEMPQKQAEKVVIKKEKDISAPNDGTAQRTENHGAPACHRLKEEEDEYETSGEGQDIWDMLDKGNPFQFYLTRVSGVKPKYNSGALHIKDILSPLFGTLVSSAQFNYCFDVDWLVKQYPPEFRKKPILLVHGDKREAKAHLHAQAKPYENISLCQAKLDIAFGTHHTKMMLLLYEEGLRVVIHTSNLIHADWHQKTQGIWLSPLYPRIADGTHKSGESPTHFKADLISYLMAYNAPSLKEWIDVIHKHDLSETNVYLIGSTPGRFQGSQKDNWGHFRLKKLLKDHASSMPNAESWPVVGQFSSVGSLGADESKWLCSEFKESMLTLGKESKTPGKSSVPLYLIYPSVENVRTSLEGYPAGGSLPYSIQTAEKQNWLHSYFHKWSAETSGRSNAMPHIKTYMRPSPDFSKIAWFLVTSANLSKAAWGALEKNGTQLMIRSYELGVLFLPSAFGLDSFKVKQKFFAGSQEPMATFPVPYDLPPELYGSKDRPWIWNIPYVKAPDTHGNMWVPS
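Tdp1 1 nM final; 15 min RT w/ cpd; substrate 15 nM, 5 min; beads 10 ug/ml, 10 min; AlphaScreen read. Neg ctrl: no enzyme.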
IL1B secr inh = inhibitors of inflammasome signaling (IL-1 beta secretion); THP-1 LPS/ATP IL-1B secretion, AlphaLISA, 16 h; active compounds read low; activity change, % at 57.5 µM; 360,000 tested, 4.7% active; AID 743279; in the data active means activity change below about -50%; inconclusive means mostly about -30% to -49%; further: on the % scale 0 is the no-effect control and ±100 the full control effect
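THP-1 cells pretreated 1 hr with compounds (up to 57.5 uM final), then stimulated with LPS (250 ng/mL final) plus ATP (1.25 mM final); secreted IL-1B measured by AlphaLISA after 16 hr, decreased signal indicating inhibition.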
TDP1 cell CPT = growth inhibition of DT40 Tdp1-/-;hTDP1 cells with camptothecin (screen for TDP1 inhibitors); chicken DT40 Tdp1-/-;hTDP1 cells + 20 nM CPT, ATP luminescence, 48 h; Potency, µM (doses to about 46.2 µM), inactives show top-dose activity change, negative = growth inhibition, most hits filed as inhibitors; 420,000 tested, 12% active; AID 686979; further: potency means the concentration at half of the fitted maximal effect; on the % scale 0 is the no-effect control and ±100 the full control effect; nearly all actives have a fitted effect of over 55% in size
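Chicken DT40 Tdp1-/- cells stably complemented with human TDP1 were seeded at 400 cells/well in medium containing 20 nM camptothecin, exposed to pin-transferred compounds, and grown at 37 °C for at least 48 hr. Viability was read as ATP luminescence.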
TGFb inhibitor = inhibitors of TGF-b signaling; Potency, µM (highest dose often 46.1 µM), without a hit: at the top dose activity, negative = inhibition, hits mostly inhibitors; 410,000 tested, 1.2% active; AID 588855; HepG2 CAGA-GFP TGF-b/SMAD3 reporter, GFP fluorescence, 18 h; TGF-beta stimulated, 500 pg/mL final; further: potency means the concentration at half of the fitted maximal effect; on the % scale 0 is the no-effect control and ±100 the full control effect; nearly all actives have a fitted effect of over 65% in size
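Read-out: total well GFP (ex488/em500-530) summed from mean per-cell fluorescence. Cells: HEPG2 CAGA-GFP, 1% FBS DMEM, 18 h at 37 degrees C with 500 pg/mL final TGF-beta. Unstimulated wells served as the full-inhibition control; stimulated DMSO wells = 0%.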
HepG2 viability = counter-screen for TGF-b inhibitors: cytotoxicity in HepG2 cells; Potency, µM (series often up to 46.1 µM), for inactives: top-dose activity change, negative = cytotoxicity, actives largely listed as cytotoxic; 410,000 tested, 0.76% active; HepG2 CAGA-GFP viability, ATP luminescence, 18 h; further: potency means the concentration at half of the fitted maximal effect
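CellTiter-Glo luminescence gave cytotoxicity after 18 hours at 37 degrees C. The cells were HepG2 CAGA-GFP in 1% FBS DMEM, stimulated with 500 pg/mL TGF-beta after compound addition. %Activity was normalised to no-cell wells (complete cell-killing) and DMSO (no toxicity), and curves were fitted and classified.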
TDP1 cell noCPT = qHTS for Inhibitors of human tyrosyl-DNA phosphodiesterase 1 (TDP1): qHTS in cells in absence of CPT | DT40 Tdp1-/- hTDP1 cells, no CPT, ATP luminescence, 48 h | Potency, µM (highest dose often 46.2 µM), for inactives: at the top dose activity change, negative = growth inhibition, most hits filed as inhibitors | 420,000 tested, 15% active; further: potency means the concentration at half of the fitted maximal effect; on the % scale 0 is the no-effect control and ±100 the full control effect; nearly all actives have a fitted effect of over 55% in size
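Seeded 400 DT40-hTDP1 cells/well (vehicle DMSO, no 20 nM CPT); pinned compounds; ≥48 hr at 37 °C; CellTiter-Glo luminescence as viability measure.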
The depositor's hits bear a star; [ ] = dose if it differs, or a comment. Unless noted, the call rests on the fitted dose curve; in most records, active means well fitted curve in the direction sought with a large enough effect; inconclusive means small, poorly fitted or top-dose-only effect, or another doubt; inactive means no such curve, though single readings can be large; an effect the other way counts as inactive or inconclusive.

How did CC(O)(c1ccccc1)c1nc(-c2csc3ccccc23)cs1 (stereo not drawn) do in these assays?
IL1B secr inh: -1; TDP1 cell CPT: inconclusive; TGFb inhibitor: inconclusive; HepG2 viability: -29%; TDP1 cell noCPT: inconclusive

How did CCCCN(CC)C(=O)c1cc2c(=O)n3ccccc3nc2n1C do in these assays?
TDP1 block: 1%; TDP1 cell CPT: inconclusive; TGFb inhibitor: 4%; HepG2 viability: 9%; TDP1 cell noCPT: inconclusive

What do the screens show for `CSc1cccc(CNC(=O)C2CCC(=O)N(CC3CCCCC3)C2)c1` (stereo not drawn)?
TDP1 block: 2%; IL1B secr inh: -15; TDP1 cell CPT: inconclusive; TGFb inhibitor: -24%; HepG2 viability: -8%; TDP1 cell noCPT: inconclusive

What do the screens show for `Cc1ccc(NC(=O)CNc2cccc(S(=O)(=O)N3CCOCC3)c2)cc1F`?
TDP1 block: 0%; IL1B secr inh: -10; TDP1 cell CPT: inconclusive; TGFb inhibitor: 0%; HepG2 viability: -5%; TDP1 cell noCPT: inconclusive

Results for C/C(=N\NC(=O)c1cccc(O)c1)c1ccc(NC(=O)Cc2ccccc2)cc1 ?
TDP1 block: 2%; IL1B secr inh: 24; TDP1 cell CPT: -21%; TGFb inhibitor: -2%; HepG2 viability: -4%; TDP1 cell noCPT: -12%

How did Cc1ccc(NC(=O)C2CCC(CNC(=O)[C@@H]3Cc4ccccc4CN3)CC2)c(C)c1 (stereo partly drawn) do in these assays?
TDP1 block: -9%; IL1B secr inh: 23; TDP1 cell CPT: -13%; TGFb inhibitor: -1%; HepG2 viability: 6%; TDP1 cell noCPT: 4%

How did O=C1[C@H](c2ccccc2)[C@@H](c2ccccc2)N1c1ccncc1 do in these assays?
IL1B secr inh: -24; TDP1 cell CPT: 15µM*; TGFb inhibitor: 5%; HepG2 viability: -21%; TDP1 cell noCPT: inconclusive

How did CCOC(=O)NC1=NCC(C)S1 (stereo not drawn) do in these assays?
TDP1 block: 7%; IL1B secr inh: -11; TDP1 cell CPT: -2%; TGFb inhibitor: -4%; HepG2 viability: -9%; TDP1 cell noCPT: -7%

What do the screens show for `COc1ccc2[nH]c(=O)c(CN(C(=O)c3cccc(Cl)c3)c3ccccc3OC)cc2c1`?
TDP1 block: 4%; TDP1 cell CPT: 23µM*; TGFb inhibitor: -14%; HepG2 viability: -13%; TDP1 cell noCPT: inconclusive

Results for O=C(NC1CCCC1)C(c1ccncc1)N(CCCN1CCOCC1)C(=O)c1ccc(-c2ccccc2)[nH]1 (stereo not drawn) ?
TDP1 block: 0%; IL1B secr inh: inconclusive; TDP1 cell CPT: -16%; TGFb inhibitor: -4%; HepG2 viability: -5%; TDP1 cell noCPT: -23%

How did CCOc1ccccc1C(=O)NCC(=O)NCCCSc1ccccc1 do in these assays?
TDP1 block: 5%; IL1B secr inh: -21; TDP1 cell CPT: -12%; TGFb inhibitor: -5%; HepG2 viability: -1%; TDP1 cell noCPT: -3%

How did COc1ccc(-c2cc3nc(-c4ccccc4)cc(N4CCCC(O)C4)n3n2)cc1 (stereo not drawn) do in these assays?
TDP1 block: -13%; IL1B secr inh: inconclusive; TDP1 cell CPT: 16µM*; TGFb inhibitor: -22%; HepG2 viability: -15%; TDP1 cell noCPT: 12µM*

How did C[C@@H](NC(=O)C1(c2ccccc2)CCN(C(=O)OC(C)(C)C)CC1)C(=O)N[C@@H](C(=O)O)c1ccccc1 do in these assays?
IL1B secr inh: -18; TDP1 cell CPT: 38%; TGFb inhibitor: 6%; HepG2 viability: -4%; TDP1 cell noCPT: 6%

Results for Cc1ccc(S(=O)(=O)c2c(C(=O)c3ccccc3)cnc3cc4c(cc23)OCCO4)cc1 ?
TDP1 block: 3%; IL1B secr inh: -61*; TDP1 cell CPT: inconclusive; TGFb inhibitor: -12%; HepG2 viability: -1%; TDP1 cell noCPT: 21µM*

What do the screens show for `CCN(CC)CCCNC(=O)c1ccc(Cn2c(SCc3ccccc3)nc3cccnc32)cc1`?
TDP1 block: 7%; TDP1 cell CPT: inconclusive; TGFb inhibitor: -13%; HepG2 viability: -48%; TDP1 cell noCPT: inconclusive

Results for COc1ccc(-c2nsc(NC(=O)c3cccc(OC)c3)n2)cc1 ?
TDP1 block: 2%; TDP1 cell CPT: inconclusive; TGFb inhibitor: -3%; HepG2 viability: -29%; TDP1 cell noCPT: 21µM*

Results for CCOc1ccccc1NC(=O)c1cccc(S(=O)(=O)N(Cc2ccccc2)c2ccccc2OC)c1 ?
TDP1 block: 1%; IL1B secr inh: inactive; TDP1 cell CPT: 21µM*; TGFb inhibitor: -16%; HepG2 viability: -12%; TDP1 cell noCPT: 16µM*

How did C=CCN1C(=O)C2C(C(=O)NC3CCCC3)C3(C)C=CC2(O3)C1C(=O)NC1CCCC1 (stereo not drawn) do in these assays?
TDP1 block: 2%; IL1B secr inh: -15; TDP1 cell CPT: -1%; TGFb inhibitor: -2%; HepG2 viability: 17%; TDP1 cell noCPT: -8%

What do the screens show for `Nc1c(C(=O)Nc2ccc(C(F)(F)F)cc2)sc2nc(-c3cccs3)ccc12`?
TDP1 cell CPT: 11%; TGFb inhibitor: -4%; HepG2 viability: 0%; TDP1 cell noCPT: 5%

Results for CC(=O)NCc1ccc(S(=O)(=O)N2CCN(S(=O)(=O)c3ccc4ccccc4c3)CC2)cc1 ?
TDP1 block: -6%[0.505 µM]; IL1B secr inh: -4; TDP1 cell CPT: 12%; TGFb inhibitor: -10%; HepG2 viability: -2%; TDP1 cell noCPT: -6%

Results for Cc1cc(OC(C)C(=O)N(Cc2ccco2)Cc2ccccc2F)cc(C)c1Cl (stereo not drawn) ?
TDP1 block: 5%; TDP1 cell CPT: 21µM*; TGFb inhibitor: inconclusive; HepG2 viability: -46%; TDP1 cell noCPT: 13µM*

What do the screens show for `CCC(=O)N1CCc2cc(S(=O)(=O)CCC(=O)NCc3ccc(F)cc3)ccc21`?
TDP1 block: 2%; TDP1 cell CPT: 6.5µM*; TGFb inhibitor: 0%; HepG2 viability: -37%; TDP1 cell noCPT: 3.3µM*

How did COc1ccc(OC)c(/C=N/NC(=O)CCN2CCN(C(c3ccccc3)c3ccccc3)CC2)c1 do in these assays?
TDP1 block: 6%; IL1B secr inh: -4; TDP1 cell CPT: inconclusive; TGFb inhibitor: -1%; HepG2 viability: 7%; TDP1 cell noCPT: 16µM*

How did CCc1ccc(NC(=O)CSc2nc3ccsc3c(=O)n2C(C)CC)cc1 (stereo not drawn) do in these assays?
TDP1 block: 4%; TDP1 cell CPT: inconclusive; TGFb inhibitor: 0%; HepG2 viability: -24%; TDP1 cell noCPT: inconclusive
